Inconclusive results are not listed. Entries that show only a call come without a potency. Calls of active or inactive are those of the source. Calls come from the whole dose curve; as a rule, active = well fitted inhibition curve with a large enough effect; inconclusive = small, poorly fitted or top-dose-only effect; inactive = no such curve, though single readings can be large or run the other way.

This test addresses Retinaldehyde dehydrogenase 3 (Homo sapiens) (UniProt P47895). The test can be described thus: qHTS for Inhibitors of the Aldehyde Dehydrogenase Family (ALDH1A3) Primary screen (AID 2061315). Particulars: ALDH inhibition qHTS; series mostly up to 56 µM. (In general: Quantitative high-throughput screening tests each substance at several concentrations.)
For `CS(=O)(=O)c1ccc(C(=O)OCC(=O)N2CCN(C3CCCCC3)CC2)cc1[N+](=O)[O-]`, the Potency result was “inactive”.

Turning to `COc1cc2c(cc1OC)CN(C(=O)/C=C/c1c(-c3ccccc3)n(C)c3ncccc13)CC2`, the Potency result was “inactive”.

As to `O=[S+]([O-])(Nc1ccc2ccccc2c1)c1ccc(NCc2ccc(Cl)cc2O)cc1`, the Potency result is “inactive”.

Turning to `N#Cc1ccc(-c2ccc(-c3nc4ccccc4c(=O)[nH]3)o2)cc1`, the Potency result is “inactive”.

Take `Cc1cc(/C=C/C#N)cc(C)c1Nc1nc(Nc2ccc3n[nH]nc3c2)c2[nH]cnc2n1`: the Potency entry was “inactive”.

On to `Clc1nc(CN2CCOCC2)nc2sc3c(c12)CCC3`, for which the Potency result is “inactive”.

As for `CC(=O)Nc1sc2c(c1-c1ccc(OC(F)(F)F)cc1)CCNC2`, the Potency result is “inactive”.

With `COc1cc(C(N)=O)nc(-c2ccccn2)c1O`, the Potency entry is “inactive”.

Consider `CN(C)c1cccc(-c2ncnc(N3CCC(C(N)=O)CC3)n2)c1`, for which the Potency entry is “inactive”.

Turning to `Cc1cccc(CNc2ccnc(-c3ccc4ccccc4c3)n2)c1`, the Potency entry is “inactive”.

`O=C(O)c1ccc(O)c2ncc(N3CCCN(CCc4ccncc4)CC3)cc12`: the Potency result is “inactive”.

For the compound `Cc1c(P(=S)(c2ccccc2)c2ccccc2)c2ccccc2n1C/C=C/c1ccccc1`, the Potency entry was “inactive”.

Consider `CSC(Cc1ccc(Cl)cc1)C(=O)Nc1ccc(Cl)cc1C(=O)O` (stereo not given), for which the Potency result is “inactive”.

Consider `Oc1ccc(CNc2ccc(F)cc2Cl)c2cccnc12`, for which the Potency result was “inactive”.

Consider `NC(=O)C1CCN(c2ncnc(-c3ccc4c(c3)OCCCO4)n2)CC1`, for which the Potency entry was “inactive”.

As to `Cc1ccc(OCCn2c(CCNC(=O)c3ccc(C(C)(C)C)cc3)nc3ccccc32)cc1`, the Potency entry is “inactive”.

For `Cc1csc(CNc2ncnc3ccc(-c4ccc(CO)o4)cc23)n1`, the Potency entry is “inactive”.

`CCOC(=O)c1nn(-c2ccc(OC)cc2)c(=O)c2c(N)scc12`: the Potency result is “inactive”.

Consider `COc1cc(O)c(C(CC(=O)N2CC(C)CC(C)C2)c2ccc(C)cc2)c(OC)c1` (stereo not given), for which the Potency result was “inactive”.

On to `CC(=O)Nc1sc2c(c1-c1nc3ccccc3s1)CCN(C(C)=O)C2`, for which the Potency result was “inactive”.

For the compound `Fc1cccc(CNc2nc(-c3ccccc3C(F)(F)F)nc3ccccc23)c1`, the Potency result is “inactive”.

As for `S=C(Nc1cc(Cl)ccn1)N1CCN(c2ccc(Cl)cc2Cl)CC1`, the Potency entry is “inactive”.

Regarding `COc1ccc(C2Cc3ccccc3C(=O)N2Cc2ccccc2)cc1COc1ccc(NC(C)=O)cc1` (stereo not given), the Potency result is “inactive”.

With `Nc1ccc(-c2ccnc(NCCCNC(=O)c3c(Cl)cccc3Cl)n2)cc1`, the Potency result is “inactive”.

For the compound `O=C(NCc1nnc(C(=O)Nc2ccc(C(F)(F)F)cc2Cl)o1)c1ccccc1`, the Potency entry is “inactive”.

Regarding `Cc1cc(C)nc(NC(=S)N2CCN(c3cncs3)CC2)c1`, the Potency result is “inactive”.

Take `O=C(NCc1ccc(Oc2ccccc2)cc1)c1nc(-c2cc(Br)c(O)c(Br)c2)no1`: the Potency result is “inactive”.

Consider `CS(=O)(=O)Nc1cccc(-c2cc(F)c(S(=O)(=O)N3CCN(S(=O)(=O)c4ccc5c(c4)OCCO5)CC3)cc2F)c1`, for which the Potency entry was “inactive”.

Regarding `CC(C)(C)c1ccc(C(=O)Nc2ccc(-c3nc4ccccc4[nH]3)cc2)cc1`, the Potency result was “inactive”.

In the case of `Cc1ccc(C#Cc2cc(-c3nn(-c4nc(C(=O)O)cs4)c(CC4CC4)c3Cc3ccc(S(N)(=O)=O)c(F)c3)ccc2F)o1`, the Potency result was “inactive”.

As to `OCc1ccc(-c2ccc3ncnc(NCc4cccs4)c3c2)o1`, the Potency entry was “inactive”.

For the compound `COc1ccc2ncnc(NCc3cccs3)c2c1-c1ccc2c(c1)OCO2`, the Potency entry was “inactive”.

For `O=C(N1Cc2ccc(Nc3nn4c(=O)c5ccccc5nc4s3)cc2C1)C(F)(F)F`, the Potency result was “inactive”.

Turning to `Cn1ccc2cc(-c3csc(N4CCC(C(N)=O)CC4)n3)ccc21`, the Potency result was “inactive”.

Consider `Cc1ccc(N[S+](=O)([O-])c2cc3c(cc2CCc2ccccc2)NC(=O)CO3)cc1C`, for which the Potency entry is “inactive”.

For the compound `Cc1ccc(NS(=O)(=O)c2cc3c(cc2-c2ccccc2)NC(=O)CO3)cc1C`, the Potency entry is “inactive”.

As for `Cc1cc(C)n2ncc(C(=O)Nc3ccccc3)c2n1`, the Potency result is “inactive”.

On to `COc1ccc(C2c3c(nc(CCc4ccccc4)[nH]c3=O)Oc3ccc4ccccc4c32)cc1OC` (stereo not given), for which the Potency entry is “inactive”.

For the compound `CC(=O)c1ccc(-c2ccc3ncnc(NCc4ccc(C)o4)c3c2)o1`, the Potency entry was “inactive”.

On to `CNc1oc(-c2cccc3ccccc23)nc1C(=O)Nc1cccc(C#N)c1`, for which the Potency result was “inactive”.
